The full list was thinned out, with hits kept by preference.
PD-1 reversal = activators reversing PD-1 mediated T-cell inhibition, primary screen, luminescence, primary human CD4 T cells, PD-L1 beads; CellTiter-Glo 96 h; activation, % (concentration not given with the values); 29,000 tested, under 10 active; call rule not given here;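 further: 0% = median vehicle wells and 100% = positive control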
NOMO-1 viab = NOMO-1 AML cell viability reduction, primary screen, STK33 inhibitor project, CellTiter-Glo luminescence | AID 2330, 2010 | NOMO-1 AML viability, 72 h | inhibition, % (test concentration not listed) | 7.5% of 37,000 active; in the data active means inhibition above about 80%; inconclusive means no clear call, values can overlap the other calls
STK33 inh = STK33 kinase inhibitors, primary screen, biochemical, luminescence, ADP-Glo, MBP substrate; Serine/threonine-protein kinase 33 (Homo sapiens), Q9BYT3; inhibition, % at 12.5 µM; 0.44% of 27,000 active; in the data active means inhibition above about 20%; inconclusive means no clear call, values can overlap the other calls
Target sequence (Q9BYT3 whole entry, looked up): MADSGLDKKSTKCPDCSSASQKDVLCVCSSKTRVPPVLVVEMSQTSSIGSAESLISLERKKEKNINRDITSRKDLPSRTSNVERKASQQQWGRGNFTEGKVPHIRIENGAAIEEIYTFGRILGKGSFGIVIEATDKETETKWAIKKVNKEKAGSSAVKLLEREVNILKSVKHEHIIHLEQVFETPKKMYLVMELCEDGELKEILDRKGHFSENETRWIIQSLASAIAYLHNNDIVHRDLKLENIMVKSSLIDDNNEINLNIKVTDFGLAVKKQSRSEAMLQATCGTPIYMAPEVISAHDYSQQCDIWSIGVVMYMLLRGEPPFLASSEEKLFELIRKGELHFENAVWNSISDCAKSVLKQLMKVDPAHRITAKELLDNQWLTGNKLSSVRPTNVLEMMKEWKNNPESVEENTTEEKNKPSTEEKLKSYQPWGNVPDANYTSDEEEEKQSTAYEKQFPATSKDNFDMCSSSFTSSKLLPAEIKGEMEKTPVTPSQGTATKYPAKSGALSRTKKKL
An asterisk follows results filed as active.

What do the screens show for `O=S(=O)(Cc1ccco1)Cc1nc(-c2ccc(-c3ccccc3)cc2)cs1`?
PD-1 reversal: 2; NOMO-1 viab: -15

What do the screens show for `Cc1noc(C)c1S(=O)(=O)Nc1ccc2c(c1)C(=O)N([C@H](C)CO)C[C@H](C)[C@@H](CN(C)Cc1ccc(C(=O)Nc3ccccc3N)cc1)OCCCC[C@@H](C)O2`?
PD-1 reversal: -1; NOMO-1 viab: 127*

What do the screens show for `C[C@H](CO)N1C[C@H](C)[C@@H](CN(C)S(=O)(=O)c2ccc(Cl)cc2)Oc2c(NC(=O)CCCCCC(=O)Nc3ccccc3N)cccc2C1=O`?
PD-1 reversal: 0; NOMO-1 viab: 88*

How did COC(=O)C(=O)CC(=O)c1c(F)c(F)c(OC)c(F)c1F do in these assays?
PD-1 reversal: 5; NOMO-1 viab: -15; STK33 inh: 0

How did CC(=O)c1cccc(NC(=O)CSc2nc(C)cc(=O)[nH]2)c1 do in these assays?
PD-1 reversal: 1; NOMO-1 viab: -26; STK33 inh: -3

What do the screens show for `O=C1CN(/N=C/c2ccc([N+](=O)[O-])o2)C(=O)N1`?
PD-1 reversal: 1; NOMO-1 viab: 45; STK33 inh: 1

How did CCOC(=O)c1ccccc1NC(=O)c1cc(Cl)ccc1NC(=O)c1ccc(OC)cc1 do in these assays?
PD-1 reversal: -1; NOMO-1 viab: 11; STK33 inh: 4

What do the screens show for `C1=C(c2ccccc2)CC(c2ccccc2)=NN=C1c1ccccc1`?
PD-1 reversal: 2; NOMO-1 viab: -18; STK33 inh: -1

What do the screens show for `CCn1c(SCC(=O)Nc2ccccc2F)nnc1-c1ccc(Br)cc1`?
NOMO-1 viab: 2; STK33 inh: -2

How did COc1c(O)cc2c(c1O)C(=O)CC(c1ccccc1)O2 (stereo unspecified) do in these assays?
PD-1 reversal: -3; NOMO-1 viab: 13; STK33 inh: -2

What do the screens show for `Cc1nc2ccc(F)cc2c2c1CCN2c1ccc(Cl)cc1`?
PD-1 reversal: -6; NOMO-1 viab: 107*

What do the screens show for `CC(C)NC(=O)Nc1cccc2c1O[C@@H](CN(C)Cc1ccc(Cl)c(Cl)c1)[C@@H](C)CN([C@H](C)CO)C2=O`?
PD-1 reversal: 0; NOMO-1 viab: 41

How did C[C@H]1CN([C@@H](C)CO)C(=O)Cc2cc(NC(=O)CCCCCC(=O)Nc3ccccc3N)ccc2O[C@@H]1CN(C)Cc1ccc(Oc2ccccc2)cc1 do in these assays?
PD-1 reversal: 0; NOMO-1 viab: 122*

How did CCOC(=O)Cn1nc(C(F)(F)F)cc1C do in these assays?
PD-1 reversal: 0; NOMO-1 viab: 1

What do the screens show for `C[C@@H]1CCCCO[C@H](CN(C)C(=O)Nc2ccc(C(F)(F)F)cc2)[C@@H](C)CN([C@H](C)CO)C(=O)c2cc(NS(=O)(=O)c3ccc(Cl)cc3)ccc2O1`?
PD-1 reversal: -4; NOMO-1 viab: 120*; STK33 inh: -4

Results for C[C@@H]1CN([C@H](C)CO)C(=O)c2cc(NC(=O)Nc3ccc(C(F)(F)F)cc3)ccc2O[C@H]1CN(C)Cc1ccc(C(F)(F)F)cc1 ?
PD-1 reversal: -10; NOMO-1 viab: 114*; STK33 inh: 0

How did C[C@H](CO)N1C[C@H](C)[C@@H](CN(C)CC2CCCCC2)Oc2c(NC(=O)c3ccc(-c4nccs4)cc3)cccc2C1=O do in these assays?
PD-1 reversal: -3; NOMO-1 viab: 104*

How did Cc1ccc(OCC(=O)Nc2ccccc2C(=O)Nc2ccccc2)c(Br)c1 do in these assays?
NOMO-1 viab: 16; STK33 inh: 1

How did COc1ccc(F)cc1S(=O)(=O)n1cnc2cc(C)c(C)cc21 do in these assays?
NOMO-1 viab: 48; STK33 inh: 1

What do the screens show for `COc1ccc(C(=O)c2ccccc2)cc1`?
PD-1 reversal: -1; NOMO-1 viab: -14

What do the screens show for `COc1ccc(CN(C)C[C@H]2Oc3ccc(NC(=O)Nc4ccccc4)cc3C(=O)N([C@@H](C)CO)C[C@H]2C)cc1`?
PD-1 reversal: 1; NOMO-1 viab: 25

Results for C[C@H](CO)N1C[C@H](C)[C@@H](CN(C)Cc2ccccc2)Oc2ccc(NC(=O)Nc3ccc(C(F)(F)F)cc3)cc2C1=O ?
PD-1 reversal: -4; NOMO-1 viab: 122*

How did Nc1nc(N(Cc2ccccc2)Cc2ccccc2)nc(C(F)(F)F)n1 do in these assays?
PD-1 reversal: 0; NOMO-1 viab: 120*

Results for COc1cc(O)c2c(=O)c(O[C@@H]3O[C@H](CO[C@@H]4O[C@@H](C)[C@H](O)[C@@H](O)[C@H]4O)[C@@H](O)[C@H](O)[C@H]3O)c(-c3ccc(O)c(O)c3)oc2c1 ?
STK33 inh: 7

Results for C[C@H](CO)N1C[C@H](C)[C@@H](CN(C)Cc2ccc(Cl)c(Cl)c2)Oc2c(NC(=O)Nc3cccc4ccccc34)cccc2C1=O ?
PD-1 reversal: -5; NOMO-1 viab: 115*

Results for COC(=O)Nc1nc2ccc(C(=O)c3ccccc3)cc2[nH]1 ?
NOMO-1 viab: 110*; STK33 inh: 9

What do the screens show for `COc1ccc(CN(C)C[C@H]2Oc3ccc(NC(=O)Nc4ccc(C(F)(F)F)cc4)cc3C(=O)N([C@H](C)CO)C[C@@H]2C)cc1`?
PD-1 reversal: -5; NOMO-1 viab: 104*

What do the screens show for `C[C@H]1CN([C@@H](C)CO)C(=O)c2cccc(NC(=O)Nc3ccc4c(c3)OCO4)c2O[C@@H]1CN(C)C(=O)Nc1ccc2c(c1)OCO2`?
PD-1 reversal: -1; NOMO-1 viab: 41

How did CC(=O)Nc1ccc(C(=O)CSc2nnc(-c3cccc(Br)c3)o2)cc1 do in these assays?
PD-1 reversal: 0; NOMO-1 viab: 11; STK33 inh: 2

How did Cc1cc(C(=O)CSc2nnc3ccccn23)c(C)n1Cc1ccccc1 do in these assays?
NOMO-1 viab: 17; STK33 inh: 1

What do the screens show for `Cc1noc(C)c1S(=O)(=O)Nc1cccc2c1O[C@H](CN(C)Cc1ccc(C(=O)Nc3ccccc3N)cc1)[C@H](C)CN([C@H](C)CO)C2=O`?
PD-1 reversal: 0; NOMO-1 viab: 118*

How did COc1ccc(S(=O)(=O)Nc2ccc3c(c2)CC(=O)N([C@H](C)CO)C[C@H](C)[C@H](CN(C)Cc2ccc(Cl)c(Cl)c2)O3)cc1 do in these assays?
NOMO-1 viab: 98*; STK33 inh: -12

What do the screens show for `CC(=O)c1cn(CC(=O)Nc2ccccc2)c2ccccc12`?
PD-1 reversal: -1; NOMO-1 viab: 19; STK33 inh: 2

How did C[C@@H]1CN([C@H](C)CO)C(=O)c2cccc(NC(=O)Nc3ccc(C(F)(F)F)cc3)c2O[C@@H]1CN(C)Cc1ccc(Cl)c(Cl)c1 do in these assays?
PD-1 reversal: -4; NOMO-1 viab: 76

How did C[C@@H]1CN([C@H](C)CO)C(=O)c2cccc(NC(=O)C3CC3)c2O[C@H]1CN(C)Cc1ccc(C(F)(F)F)cc1 do in these assays?
NOMO-1 viab: 64

What do the screens show for `CC(=O)N1C(=N)S/C(=C\c2cc3ccccc3nc2Sc2ccccc2)C1=O`?
PD-1 reversal: 1; NOMO-1 viab: 7

What do the screens show for `Cc1ccc(-c2nc3ncccc3o2)cc1NC(=O)COc1cc(C)c(Cl)c(C)c1`?
PD-1 reversal: -3; NOMO-1 viab: 61; STK33 inh: 2

Screens from PubChem BioAssay.
